In PubChem BioAssay AID1159580 (chemical genetic matrix, 2015):
The whole screen tested about 5,500 compounds, of which about 2,000 (36%) were called active. Another 18% or so got no clear call; they are omitted. Cut-off read from the data, not from the text of the source: active = normalized growth mostly below about 0.91 (no sharp cut-off); inconclusive = no clear call, values can overlap the other calls; inactive = mostly above about 0.92. The list shows a part of the results.

Test: chemical genetic growth profiling, strain panel (AID 1159580);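 note: tested at 20 µM; growth read once vehicle control cultures reached saturation at 30 °C; 1 = growth at the plate median or of vehicle wells; lower values mean less growth of the strain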
Conditions: S. cerevisiae deletion strains, growth OD

Measured: normalized growth

CC(=O)[C@H]1CCC2C3CC=C4C[C@@H](OC(=O)CCC(=O)O)CC[C@]4(C)C3CC[C@@]21C (stereo not given in full)
active: locus YBR009C, strain hhf1, active compounds read low 0.899 | locus YDR137W, strain rgp1, active compounds read low 0.556 | locus YDR392W, strain spt3, active compounds read low 0.466 | locus YER155C, strain BEM2 (second series), active compounds read low 0.842 | locus YGL173C, strain kem1, active compounds read low 0.898 | locus YJL129C, strain trk1, active compounds read low 0.804 | locus YLR262C, strain YPT6 (second series), active compounds read low 0.57 | locus YLR320W, strain mms22, active compounds read low 0.796 | locus YML120C, strain ndi1, active compounds read low 0.9 | locus YMR205C, strain PFK2, active compounds read low 0.822 | locus YNL071W, strain lat1, active compounds read low 0.845
inactive: locus YAL021C, strain ccr4, active compounds read low 0.975 | locus YAL026C, strain drs2, active compounds read low 0.913 | locus YAL030W, strain snc1, active compounds read low 0.969 | locus YBL061C, strain skt5, active compounds read low 0.964 | locus YBR023C, strain chs3, active compounds read low 0.96 | locus YBR171W, strain sec66, active compounds read low 0.898 | locus YBR231C, strain swc5, active compounds read low 0.975 | locus YBR279W, strain paf1, active compounds read low 0.961 | locus YCL011C, strain gbp2, active compounds read low 0.957 | locus YCL016C, strain dcc1, active compounds read low 0.965 | locus YCL061C, strain MRC1, active compounds read low 0.962 | locus YCL069W, strain vba3, active compounds read low 0.983 | locus YCR088W, strain abp1, active compounds read low 0.966 | locus YDL005C, strain med2, active compounds read low 0.941 | locus YDL040C, strain nat1, active compounds read low 0.973 | locus YDR001C, strain nth1, active compounds read low 0.971 | locus YDR069C, strain doa4, active compounds read low 0.966 | locus YDR159W, strain sac3, active compounds read low 0.943 | locus YDR195W, strain ref2 1.03 | locus YDR297W, strain sur2, active compounds read low 0.95 | locus YDR334W, strain swr1, active compounds read low 0.989 | locus YDR335W, strain msn5, active compounds read low 0.977 | locus YEL003W, strain gim4, active compounds read low 0.968 | locus YEL037C, strain rad23, active compounds read low 0.972 | locus YEL061C, strain CIN8 (second series), active compounds read low 0.97 | locus YER015W, strain faa2, active compounds read low 0.985 | locus YER016W, strain bim1, active compounds read low 0.969 | locus YER111C, strain swi4, active compounds read low 0.953 | locus YFR010W, strain ubp6, active compounds read low 0.966 | locus YGL167C, strain pmr1, active compounds read low 0.928 | locus YGL227W, strain vid30, active compounds read low 0.973 | locus YGL240W, strain doc1, active compounds read low 0.939 | locus YGL253W, strain hxk2, active compounds read low 0.971 | locus YHR013C, strain ard1, active compounds read low 0.941 | locus YHR027C, strain rpn1, active compounds read low 0.978 | locus YHR030C, strain SLT2, active compounds read low 0.997 | locus YHR079C, strain IRE1, active compounds read low 0.974 | locus YHR142W, strain chs7, active compounds read low 0.932 | locus YJL092W, strain hpr5, active compounds read low 0.966 | locus YJL095W, strain BCK1 (second series), active compounds read low 0.971 | locus YJL095W, strain BCK1, active compounds read low 0.913 | locus YJL115W, strain asf1, active compounds read low 0.99 | locus YJL154C, strain vps35, active compounds read low 0.988 | locus YJL164C, strain tpk1, active compounds read low 0.955 | locus YJL166W, strain qcr8, active compounds read low 0.929 | locus YJL187C, strain SWE1, active compounds read low 0.968 | locus YJR066W, strain TOR1, active compounds read low 0.942 | locus YKL160W, strain elf1, active compounds read low 0.951 | locus YKR026C, strain gcn3, active compounds read low 0.962 | locus YKR091W, strain srl3, active compounds read low 0.968 | locus YLL001W, strain dnm1, active compounds read low 0.948 | locus YLL026W, active compounds read low 0.974 | locus YLL041C, strain sdh2, active compounds read low 0.985 | locus YLR027C, strain aat2, active compounds read low 0.978 | locus YLR113W, strain HOG1, active compounds read low 0.855 | locus YLR221C, strain rsa3, active compounds read low 0.967 | locus YLR258W, strain gsy2, active compounds read low 0.956 | locus YLR342W, strain FKS1, active compounds read low 0.955 | locus YLR357W, strain rsc2, active compounds read low 0.989 | locus YLR370C, strain arc18, active compounds read low 0.942 | locus YLR384C, strain iki3, active compounds read low 0.97 | locus YMR058W, strain fet3, active compounds read low 0.963 | locus YMR125W, strain sto1, active compounds read low 0.938 | locus YMR129W, active compounds read low 0.968 | locus YMR231W, strain pep5, active compounds read low 0.975 | locus YNL183C, strain NPR1, active compounds read low 0.927 | locus YNL209W, strain ssb2, active compounds read low 0.969 | locus YNL248C, strain rpa49, active compounds read low 0.988 | locus YNL322C, strain KRE1 (second series), active compounds read low 0.969 | locus YNR049C, strain mso1, active compounds read low 0.973 | locus YOR001W, strain rrp6, active compounds read low 0.952 | locus YOR070C, strain gyp1, active compounds read low 0.959 | locus YOR080W, strain dia2, active compounds read low 0.95 | locus YOR083W, strain WHI5, active compounds read low 0.974 | locus YOR106W, strain vam3, active compounds read low 0.953 | locus YOR231W, strain MKK1, active compounds read low 0.961 | locus YOR265W, strain rbl2, active compounds read low 0.981 | locus YOR270C, strain vph1, active compounds read low 0.91 | locus YOR290C, strain snf2, active compounds read low 0.908 | locus YPL051W, strain arl3, active compounds read low 0.973 | locus YPL078C, strain atp4, active compounds read low 0.956 | locus YPL106C, strain sse1, active compounds read low 1 | locus YPL240C, strain hsp82, active compounds read low 0.971 | locus YPL256C, strain CLN2, active compounds read low 0.991
